# Assay results reported in article PMC11062922 (Nature Chemical Biology, 2023).
# Where two headings read alike, the source gives them in different places.
# Tests used:
# Parameters in all cases: species or system human, MV4-11 + K-562 + COLO205 + SK-N-BE2 + OVCAR-8
# [1] = tested on: AURKA; conditions: read-out: apparent Kd; compound concentrations:100 nM and 1000 nM (sheet 'Samples'); n = 1
# [2] = tested on: AURKB; conditions: read-out: apparent Kd, n = 1
# [3] = tested on: DDR1; conditions: read-out: apparent Kd; compound concentrations:100 nM and 1000 nM (sheet 'Samples'); n = 1
# [4] = tested on: DDR2; conditions: read-out: apparent Kd, n = 1
# [5] = tested on: FLT3; conditions: read-out: apparent Kd, n = 1
# [6] = tested on: FLT4; conditions: read-out: apparent Kd, n = 1
# [7] = tested on: MET; conditions: read-out: apparent Kd; compound concentrations:100 nM and 1000 nM (sheet 'Samples'); n = 1
# [8] = tested on: PLK4; conditions: read-out: apparent Kd; compound concentrations:100 nM and 1000 nM (sheet 'Samples'); n = 1
# [9] = tested on: RET; conditions: read-out: apparent Kd; compound concentrations:100 nM and 1000 nM (sheet 'Samples'); n = 1
# [10] = tested on: TGFBR2; conditions: read-out: apparent Kd; compound concentrations:100 nM and 1000 nM (sheet 'Samples'); n = 1
# [11] = tested on: TNK1; conditions: read-out: apparent Kd; compound concentrations:100 nM and 1000 nM (sheet 'Samples'); n = 1
# [12] = tested on: BMP2K; conditions: read-out: apparent Kd; compound concentrations: 100 nM and 1000 nM (sheet 'Samples'), CATDS: 7.6838434423815494E-2; n = 1
# [13] = tested on: CDKL5; conditions: read-out: apparent Kd; compound concentrations: 100 nM and 1000 nM (sheet 'Samples'), CATDS: 7.5707148377712405E-2; n = 1
# [14] = tested on: GSK3A; conditions: read-out: apparent Kd; compound concentrations: 100 nM and 1000 nM (sheet 'Samples'), CATDS: 8.1333822841740205E-2; n = 1
# [15] = tested on: GSK3B; conditions: read-out: apparent Kd; compound concentrations: 100 nM and 1000 nM (sheet 'Samples'), CATDS: 7.5519353695847294E-2; n = 1
# [16] = tested on: HSPE1; conditions: read-out: apparent Kd; compound concentrations: 100 nM and 1000 nM (sheet 'Samples'), CATDS: 0.31901289007405398; n = 1
# [17] = tested on: ICK; conditions: read-out: apparent Kd; compound concentrations: 100 nM and 1000 nM (sheet 'Samples'), CATDS: 5.8957301425707501E-2; n = 1
# [18] = tested on: JAK1; conditions: read-out: apparent Kd; compound concentrations: 100 nM and 1000 nM (sheet 'Samples'), CATDS: 9.4979881318968506E-2; n = 1
# [19] = tested on: MAPK9; conditions: read-out: apparent Kd; compound concentrations: 100 nM and 1000 nM (sheet 'Samples'), CATDS: 5.8843363107673401E-2; n = 1
# [20] = tested on: NUAK1; conditions: read-out: apparent Kd; compound concentrations: 100 nM and 1000 nM (sheet 'Samples'), CATDS: 6.5408557388510299E-2; n = 1
# [21] = tested on: PGK1; conditions: read-out: apparent Kd; compound concentrations: 100 nM and 1000 nM (sheet 'Samples'), CATDS: 0.33349072490792903; n = 1
# [22] = tested on: PKM; conditions: read-out: apparent Kd; compound concentrations: 100 nM and 1000 nM (sheet 'Samples'), CATDS: 6.2556323198701705E-2; n = 1
# [23] = tested on: AXL; conditions: read-out: apparent Kd; compound concentrations:100 nM and 1000 nM (sheet 'Samples'); n = 1
# [24] = tested on: EIF2AK1; conditions: read-out: apparent Kd; compound concentrations:100 nM and 1000 nM (sheet 'Samples'); n = 1
# [25] = tested on: DCTPP1; conditions: read-out: apparent Kd; compound concentrations: 100 nM and 1000 nM (sheet 'Samples'), CATDS: 8.7325060780524003E-2; n = 1
# [26] = tested on: PDGFRB; conditions: read-out: apparent Kd; compound concentrations: 100 nM and 1000 nM (sheet 'Samples'), CATDS: 0.111791794909036; n = 1
# [27] = tested on: PI4KB; conditions: read-out: apparent Kd; compound concentrations: 100 nM and 1000 nM (sheet 'Samples'), CATDS: 0.119169210644034; n = 1
# [28] = tested on: PIK3CD; conditions: read-out: apparent Kd; compound concentrations: 100 nM and 1000 nM (sheet 'Samples'), CATDS: 0.38237858605116598; n = 1
# [29] = tested on: TAOK1; conditions: read-out: apparent Kd; compound concentrations: 100 nM and 1000 nM (sheet 'Samples'), CATDS: 9.5219877084068302E-2; n = 1
# [30] = compound concentrations:100 nM and 1000 nM (sheet 'Samples')
compound,measurement,setting,value
CN1CCN(C(=O)c2ccc(NC(=O)Nc3ccc(N(C)c4ccnc(Nc5ccc(CS(C)(=O)=O)cc5)n4)cc3)cc2)CC1.Cl [GW830263A],potency estimated from few doses,[1],303 nM
same,potency estimated from few doses,[2]; [30],247 nM
same,potency estimated from few doses,[3],816 nM
same,potency estimated from few doses,[4]; [30],1150 nM
same,potency estimated from few doses,[5]; [30],108 nM
same,potency estimated from few doses,[6]; [30],566 nM
same,potency estimated from few doses,[7],2330 nM
same,potency estimated from few doses,[8],873 nM
same,potency estimated from few doses,[9],708 nM
same,potency estimated from few doses,[10],2130 nM
same,potency estimated from few doses,[11],357 nM
Cc1ccc2c(c1)c(C1=C(c3cn(C)c4ccccc34)C(=O)NC1=O)cn2C [RO0317510-000],potency estimated from few doses,[12],783 nM
same,potency estimated from few doses,[13],815 nM
same,potency estimated from few doses,"[5]; compound concentrations: 100 nM and 1000 nM (sheet 'Samples'), CATDS: 9.6631146746451402E-2",449 nM
same,potency estimated from few doses,[14],676 nM
same,potency estimated from few doses,[15],820 nM
same,potency estimated from few doses,[16],48.4 nM
same,potency estimated from few doses,[17],1800 nM
same,potency estimated from few doses,[18],467 nM
same,potency estimated from few doses,[19],1810 nM
same,potency estimated from few doses,[20],1250 nM
same,potency estimated from few doses,[21],45.2 nM
same,potency estimated from few doses,[22],1450 nM
Cc1cccc(CC(=O)N2CCc3c2ccc(-c2cn(C)c4ncnc(N)c24)c3F)n1 [GSK2656157],potency estimated from few doses,[23],503 nM
same,potency estimated from few doses,[24],751 nM
Cn1ccc2ncnc(Oc3ccc(NC(=O)Nc4ccccc4)cc3)c21 [TPKI-69],potency estimated from few doses,"[2]; compound concentrations: 100 nM and 1000 nM (sheet 'Samples'), CATDS: 0.138800296841457",695 nM
same,potency estimated from few doses,[25],2030 nM
same,potency estimated from few doses,"[4]; compound concentrations: 100 nM and 1000 nM (sheet 'Samples'), CATDS: 8.3380311484054601E-2",2350 nM
same,potency estimated from few doses,"[5]; compound concentrations: 100 nM and 1000 nM (sheet 'Samples'), CATDS: 0.108927417624357",1150 nM
same,potency estimated from few doses,"[6]; compound concentrations: 100 nM and 1000 nM (sheet 'Samples'), CATDS: 9.3314690514963106E-2",1680 nM
same,potency estimated from few doses,[26],1080 nM
same,potency estimated from few doses,[27],943 nM
same,potency estimated from few doses,[28],142 nM
same,potency estimated from few doses,[29],1600 nM
